# Assay results: paper PMC3315485, “Probing the Informational and Regulatory Plasticity of a Transcription Factor DNA–Binding Domain”
# Substitutions are numbered along the chain they refer to.
# What was measured:
# Test in all cases: MITOMI; MITOMI, 295 K (22 C); buffer, salt and pH not stated in the material; high values mean tight binding
# Conditions in all cases: protein: ivt; label: fluorescent; dsDNA, one strand shown
# [1] = biological target: T1, MarA wild type (WQR) (Escherichia coli, UniProt P0ACH5 1-127)
# T1 sequence: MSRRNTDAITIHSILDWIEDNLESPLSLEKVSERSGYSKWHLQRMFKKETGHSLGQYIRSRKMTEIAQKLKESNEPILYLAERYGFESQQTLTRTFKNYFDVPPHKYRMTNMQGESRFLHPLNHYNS
# Summary of the method: (§1)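 Association constants were determined by MITOMI and are expressed for each site relative to the site with the highest affinity for the same protein variant. The MarA protein variants were made with the RTS E. coli HY kit by in vitro transcription and translation and labelled through addition of tRNA-lys-bodipy-fl. Testing covered 64 synthesized mar binding site variants, with fluorescence read on Genepix at 295K.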
# [2] = biological target: T2, MarA RQR (Escherichia coli, UniProt P0ACH5 1-127, W40R)
# T2 sequence: T1 sequence with W40R
# Summary of the method: as §1
# [3] = biological target: T3, MarA RTR (Escherichia coli, UniProt P0ACH5 1-127, W40R;Q43T)
# T3 sequence: T1 sequence with W40R, Q43T
# Summary of the method: as §1
# [4] = biological target: T4, MarA SAR (Escherichia coli, UniProt P0ACH5 1-127, W40S;Q43A)
# T4 sequence: T1 sequence with W40S, Q43A
# Summary of the method: as §1
# [5] = biological target: T5, MarA TRR (Escherichia coli, UniProt P0ACH5 1-127, W40T;Q43R)
# T5 sequence: T1 sequence with W40T, Q43R
# Summary of the method: as §1
Sequence,binding signal [1],binding signal [2],binding signal [3],binding signal [4],binding signal [5]
ATGTGCCGTTTTGCTAAAT,0.245 Ka relative to the best site of the variant,0.134 Ka relative to the best site of the variant,0.201 Ka relative to the best site of the variant,0.236 Ka relative to the best site of the variant,0.407 Ka relative to the best site of the variant
ATGCGACGTTTTGCTAAAT,0.369 Ka relative to the best site of the variant,0.148 Ka relative to the best site of the variant,0.24 Ka relative to the best site of the variant,0.43 Ka relative to the best site of the variant,0.589 Ka relative to the best site of the variant
ATGAAACGTTTTGCTAAAT,0.124 Ka relative to the best site of the variant,0.0424 Ka relative to the best site of the variant,0.323 Ka relative to the best site of the variant,0.852 Ka relative to the best site of the variant,0.36 Ka relative to the best site of the variant
ATGGAGCGTTTTGCTAAAT,0.262 Ka relative to the best site of the variant,0.119 Ka relative to the best site of the variant,0.191 Ka relative to the best site of the variant,0.506 Ka relative to the best site of the variant,0.392 Ka relative to the best site of the variant
ATGCCTCGTTTTGCTAAAT,0.454 Ka relative to the best site of the variant,0.232 Ka relative to the best site of the variant,0.235 Ka relative to the best site of the variant,0.486 Ka relative to the best site of the variant,0.474 Ka relative to the best site of the variant
ATGGGTCGTTTTGCTAAAT,0.232 Ka relative to the best site of the variant,0.141 Ka relative to the best site of the variant,0.203 Ka relative to the best site of the variant,0.534 Ka relative to the best site of the variant,0.334 Ka relative to the best site of the variant
ATGGTACGTTTTGCTAAAT,0.294 Ka relative to the best site of the variant,0.124 Ka relative to the best site of the variant,0.222 Ka relative to the best site of the variant,0.797 Ka relative to the best site of the variant,0.39 Ka relative to the best site of the variant
ATGAACCGTTTTGCTAAAT,0.224 Ka relative to the best site of the variant,0.104 Ka relative to the best site of the variant,0.204 Ka relative to the best site of the variant,0.776 Ka relative to the best site of the variant,0.379 Ka relative to the best site of the variant
ATGTGACGTTTTGCTAAAT,0.253 Ka relative to the best site of the variant,0.11 Ka relative to the best site of the variant,0.173 Ka relative to the best site of the variant,0.165 Ka relative to the best site of the variant,0.413 Ka relative to the best site of the variant
ATGCCCCGTTTTGCTAAAT,0.272 Ka relative to the best site of the variant,0.294 Ka relative to the best site of the variant,0.243 Ka relative to the best site of the variant,0.492 Ka relative to the best site of the variant,0.397 Ka relative to the best site of the variant
ATGCAACGTTTTGCTAAAT,0.365 Ka relative to the best site of the variant,0.142 Ka relative to the best site of the variant,0.188 Ka relative to the best site of the variant,0.461 Ka relative to the best site of the variant,0.501 Ka relative to the best site of the variant
ATGGCCCGTTTTGCTAAAT,0.293 Ka relative to the best site of the variant,0.811 Ka relative to the best site of the variant,1 Ka relative to the best site of the variant,0.552 Ka relative to the best site of the variant,0.382 Ka relative to the best site of the variant
ATGATTCGTTTTGCTAAAT,0.264 Ka relative to the best site of the variant,0.122 Ka relative to the best site of the variant,0.208 Ka relative to the best site of the variant,0.807 Ka relative to the best site of the variant,0.453 Ka relative to the best site of the variant
ATGCCGCGTTTTGCTAAAT,0.414 Ka relative to the best site of the variant,0.195 Ka relative to the best site of the variant,0.245 Ka relative to the best site of the variant,0.468 Ka relative to the best site of the variant,0.561 Ka relative to the best site of the variant
ATGCGGCGTTTTGCTAAAT,0.318 Ka relative to the best site of the variant,0.0951 Ka relative to the best site of the variant,0.255 Ka relative to the best site of the variant,0.379 Ka relative to the best site of the variant,0.501 Ka relative to the best site of the variant
ATGCACCGTTTTGCTAAAT,0.261 Ka relative to the best site of the variant,0.132 Ka relative to the best site of the variant,0.202 Ka relative to the best site of the variant,0.497 Ka relative to the best site of the variant,0.449 Ka relative to the best site of the variant
ATGTGTCGTTTTGCTAAAT,0.284 Ka relative to the best site of the variant,0.132 Ka relative to the best site of the variant,0.231 Ka relative to the best site of the variant,0.282 Ka relative to the best site of the variant,0.424 Ka relative to the best site of the variant
ATGACTCGTTTTGCTAAAT,0.378 Ka relative to the best site of the variant,0.586 Ka relative to the best site of the variant,0.469 Ka relative to the best site of the variant,0.657 Ka relative to the best site of the variant,0.382 Ka relative to the best site of the variant
ATGGTGCGTTTTGCTAAAT,0.304 Ka relative to the best site of the variant,0.115 Ka relative to the best site of the variant,0.183 Ka relative to the best site of the variant,0.784 Ka relative to the best site of the variant,0.382 Ka relative to the best site of the variant
ATGAGACGTTTTGCTAAAT,0.307 Ka relative to the best site of the variant,0.0985 Ka relative to the best site of the variant,0.229 Ka relative to the best site of the variant,0.913 Ka relative to the best site of the variant,0.362 Ka relative to the best site of the variant
ATGTAGCGTTTTGCTAAAT,0.284 Ka relative to the best site of the variant,0.0898 Ka relative to the best site of the variant,0.685 Ka relative to the best site of the variant,0.152 Ka relative to the best site of the variant,0.356 Ka relative to the best site of the variant
ATGAGTCGTTTTGCTAAAT,0.239 Ka relative to the best site of the variant,0.136 Ka relative to the best site of the variant,0.173 Ka relative to the best site of the variant,0.944 Ka relative to the best site of the variant,0.446 Ka relative to the best site of the variant

Sequence,binding signal [1],binding signal [2],binding signal [3],binding signal [4],binding signal [5]
ATGTTGCGTTTTGCTAAAT,0.405 Ka relative to the best site of the variant,0.193 Ka relative to the best site of the variant,0.518 Ka relative to the best site of the variant,0.191 Ka relative to the best site of the variant,0.665 Ka relative to the best site of the variant
ATGTATCGTTTTGCTAAAT,0.282 Ka relative to the best site of the variant,0.121 Ka relative to the best site of the variant,0.902 Ka relative to the best site of the variant,0.221 Ka relative to the best site of the variant,0.432 Ka relative to the best site of the variant
ATGTGGCGTTTTGCTAAAT,0.242 Ka relative to the best site of the variant,0.105 Ka relative to the best site of the variant,0.165 Ka relative to the best site of the variant,0.152 Ka relative to the best site of the variant,0.493 Ka relative to the best site of the variant
ATGAATCGTTTTGCTAAAT,0.215 Ka relative to the best site of the variant,0.091 Ka relative to the best site of the variant,0.214 Ka relative to the best site of the variant,0.481 Ka relative to the best site of the variant,0.309 Ka relative to the best site of the variant
ATGCTACGTTTTGCTAAAT,0.363 Ka relative to the best site of the variant,0.117 Ka relative to the best site of the variant,0.285 Ka relative to the best site of the variant,0.491 Ka relative to the best site of the variant,0.571 Ka relative to the best site of the variant
ATGACGCGTTTTGCTAAAT,0.362 Ka relative to the best site of the variant,0.33 Ka relative to the best site of the variant,0.382 Ka relative to the best site of the variant,0.905 Ka relative to the best site of the variant,0.302 Ka relative to the best site of the variant
ATGATGCGTTTTGCTAAAT,0.319 Ka relative to the best site of the variant,0.106 Ka relative to the best site of the variant,0.243 Ka relative to the best site of the variant,0.854 Ka relative to the best site of the variant,0.404 Ka relative to the best site of the variant
ATGAGGCGTTTTGCTAAAT,0.283 Ka relative to the best site of the variant,0.103 Ka relative to the best site of the variant,0.212 Ka relative to the best site of the variant,0.726 Ka relative to the best site of the variant,0.475 Ka relative to the best site of the variant
ATGGCTCGTTTTGCTAAAT,0.35 Ka relative to the best site of the variant,0.759 Ka relative to the best site of the variant,0.904 Ka relative to the best site of the variant,0.656 Ka relative to the best site of the variant,0.362 Ka relative to the best site of the variant
ATGTTCCGTTTTGCTAAAT,0.197 Ka relative to the best site of the variant,,,,
ATGTCACGTTTTGCTAAAT,0.38 Ka relative to the best site of the variant,0.819 Ka relative to the best site of the variant,0.306 Ka relative to the best site of the variant,0.302 Ka relative to the best site of the variant,0.461 Ka relative to the best site of the variant
ATGCGTCGTTTTGCTAAAT,0.26 Ka relative to the best site of the variant,0.144 Ka relative to the best site of the variant,0.153 Ka relative to the best site of the variant,0.552 Ka relative to the best site of the variant,0.435 Ka relative to the best site of the variant
ATGTCTCGTTTTGCTAAAT,0.301 Ka relative to the best site of the variant,0.956 Ka relative to the best site of the variant,0.642 Ka relative to the best site of the variant,0.259 Ka relative to the best site of the variant,0.462 Ka relative to the best site of the variant
ATGGACCGTTTTGCTAAAT,0.196 Ka relative to the best site of the variant,0.106 Ka relative to the best site of the variant,0.154 Ka relative to the best site of the variant,0.573 Ka relative to the best site of the variant,1 Ka relative to the best site of the variant
ATGGGGCGTTTTGCTAAAT,0.307 Ka relative to the best site of the variant,0.11 Ka relative to the best site of the variant,0.167 Ka relative to the best site of the variant,0.429 Ka relative to the best site of the variant,0.451 Ka relative to the best site of the variant
ATGTACCGTTTTGCTAAAT,0.215 Ka relative to the best site of the variant,0.142 Ka relative to the best site of the variant,0.989 Ka relative to the best site of the variant,0.25 Ka relative to the best site of the variant,0.417 Ka relative to the best site of the variant
ATGTAACGTTTTGCTAAAT,0.345 Ka relative to the best site of the variant,0.135 Ka relative to the best site of the variant,0.514 Ka relative to the best site of the variant,0.232 Ka relative to the best site of the variant,0.492 Ka relative to the best site of the variant
ATGTCCCGTTTTGCTAAAT,0.181 Ka relative to the best site of the variant,1 Ka relative to the best site of the variant,0.848 Ka relative to the best site of the variant,0.233 Ka relative to the best site of the variant,0.399 Ka relative to the best site of the variant
ATGCATCGTTTTGCTAAAT,0.317 Ka relative to the best site of the variant,0.112 Ka relative to the best site of the variant,0.186 Ka relative to the best site of the variant,0.449 Ka relative to the best site of the variant,0.422 Ka relative to the best site of the variant
ATGCGCCGTTTTGCTAAAT,0.223 Ka relative to the best site of the variant,0.154 Ka relative to the best site of the variant,0.178 Ka relative to the best site of the variant,0.602 Ka relative to the best site of the variant,0.457 Ka relative to the best site of the variant
ATGATCCGTTTTGCTAAAT,0.22 Ka relative to the best site of the variant,0.117 Ka relative to the best site of the variant,0.175 Ka relative to the best site of the variant,0.872 Ka relative to the best site of the variant,0.466 Ka relative to the best site of the variant
